Most compounds without a hit are left out; they make up all but 3.8% or so of the library.
PrP 5UTR inh = inhibition of PrP 5' UTR reporter expression | 340,000 tested, 0.35% active | inhibition, % (test concentration not listed) | cell-based PrP 5' UTR mRNA reporter, plate reader; in the data active = inhibition above about 52%; note: 0 = median of the neutral control wells
GDH-TPI inh = GDH-TPI coupled enzyme inhibition counter-screen. inhibition, % at 4.8 µM. AID 588335. GDH-TPI coupled enzyme counterscreen, NADH absorbance. 360,000 tested, 1.2% active; in the data active = inhibition above about 30%;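 note: 0% = DMSO wells and 100% = wells lacking the enzyme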
Y pestis TopoI = inhibitors of Yersinia pestis topoisomerase I | 360,000 tested, 0.064% active | AID 504884 | Y. pestis Topo-I cleavage product accumulation, plate reader | activity, % at 10 µM; in the data active = activity above about 50%, passing the limit was not always enough
FBA Mtb inh = inhibitors of M. tuberculosis fructose-bisphosphate aldolase; P9WQA3; purified M. tuberculosis FBA, fluorescence read-out; inhibition, % at 1 µM; 360,000 tested, 2.3% active; AID 588726; in the data active = inhibition above about 27%;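 note: 0% = vehicle and 100% = reference inhibitor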
Target sequence (P9WQA3 whole entry, looked up): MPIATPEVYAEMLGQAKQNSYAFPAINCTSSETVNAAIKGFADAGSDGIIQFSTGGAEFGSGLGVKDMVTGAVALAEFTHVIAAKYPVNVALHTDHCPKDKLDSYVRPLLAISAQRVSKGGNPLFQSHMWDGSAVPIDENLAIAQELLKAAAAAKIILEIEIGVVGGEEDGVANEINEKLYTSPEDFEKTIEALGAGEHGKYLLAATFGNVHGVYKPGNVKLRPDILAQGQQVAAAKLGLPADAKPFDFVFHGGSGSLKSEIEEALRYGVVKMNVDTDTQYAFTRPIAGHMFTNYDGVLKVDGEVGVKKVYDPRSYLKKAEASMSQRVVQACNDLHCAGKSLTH
Mtb hypoxia inh = Mtb hypoxia fluorescent reporter inhibition; M. tuberculosis hypoxia-regulated fluorescent reporter, fluorescence; fluorescence inhibition, % (no concentration beside the values); 300,000 tested, 0.1% active; AID 1159583; in the data active = fluorescence inhibition mostly above about 23%, no sharp cut-off; inactive = mostly below about 17%
PrPC surface inh = cell surface PrPC inhibition, primary TR-FRET screen | P04156 | TR-FRET read-out | inhibition, % at 13.8 µM | 370,000 tested, 0.43% active; in the data active = inhibition above about 24%; note: 0% = median of the test wells and 100% = reference compound wells
Numbers without * were called inactive; nt = no result shown; + = active, no number.

SMILES	PrP 5UTR inh	GDH-TPI inh	Y pestis TopoI	FBA Mtb inh	Mtb hypoxia inh	PrPC surface inh
O=C(CN1C(=O)S/C(=C/c2cccs2)C1=O)N1CCOCC1	-12	37*	6	0	nt	-12
CCOc1ccc2oc(C(=O)NCC3CCCO3)c(C)c2c1 (stereo not drawn)	-47	-8	2	22	-3	4
O=C(C[n+]1cccc2ccccc21)c1ccc(Cl)cc1	-17	10	-1	125*	16	-28
Cc1ccc2nc3c(cc(C(=O)NCC4CCCO4)n3C)c(=O)n2c1 (stereo not drawn)	nt	nt	nt	nt	6	nt
CCOc1ccc2[nH]c3c(NCCN(CC)CC)ncnc3c2c1	3	7	-12	21	9	-13
CC(/C=C/C=C/c1ccccc1)=NNC(=O)c1cccnc1	nt	nt	nt	nt	1	nt
O=C(CN1CCCCC1)NN=Cc1ccc(Cl)cc1Cl	nt	nt	nt	nt	0	nt
Cc1c(Cl)cccc1-c1ccc(/C=N/n2cnnc2)o1	-2	33*	3	2	nt	-4
Cc1c(CCC(=O)NCCCN2CCCC2=O)c(=O)oc2cc(O)ccc12	-9	19	3	+	nt	1
COc1cc2c(c(OC)c1OC)-c1ccc(O)cc1[C@@H](NC(C)=O)CC2	68*	9	4	4	nt	10
O=C(CC1S/C(=N/N=C/c2cccs2)NC1=O)Nc1ccc(Cl)cc1 (stereo not drawn)	-15	31*	30	-3	nt	2
CN(C)/C=C1\N=C(c2ccc(Cl)cc2Cl)OC1=O	-55	20	4	-2	7	-3
C#CCOCCOCCOCCNc1nc(N2CCN(C(=O)CCCCCCCCCCNC(=O)C(CO)n3cc(CCCCCN)nn3)CC2)nc(N2CCN(C(=O)CCCCCCCCCCNC(=O)C(CCC(=O)O)n3cc(CCCCCN)nn3)CC2)n1 (stereo not drawn)	nt	nt	nt	nt	5	nt
Cc1ccc(OCC(=O)Nc2ccc(CN3CCOCC3)cc2)cc1C	-9	2	10	-2	nt	7
NS(=O)(=O)c1ccc(-c2ccc(C=NNC(=O)c3ccc([N+](=O)[O-])cc3)o2)cc1	nt	nt	nt	nt	-5	nt
Nc1ccc(/C=C/C(=O)c2cccs2)cc1	-94	20	3	-12	2	9
CSc1ccc(C=NNC(=O)COc2ccc(Br)cc2Cl)cc1	nt	nt	nt	nt	-6	nt
O=C(NN=Cc1c(F)cccc1Cl)c1ccc(Cn2cc(Br)cn2)o1	nt	nt	nt	nt	-1	nt
O=c1[nH]nc(N/N=C/c2ccccc2OC(F)F)c(=O)[nH]1	-17	42*	-5	3	nt	-9
Cc1c(Cc2ccccc2)c(=O)n2c([nH]c3ccccc32)c1C#N	-5	3	-8	133*	24	2
CS(=O)(=O)Nc1ccccc1C(=O)OCC(=O)N1CCC(c2ccccc2)=N1	-8	-3	19	3	33*	1
O=C(N/N=C/c1ccc(Br)s1)c1c[nH]c2ccccc12	-67	40*	3	0	nt	10
COc1cc(C(=O)N/N=C/c2sc(=O)n(-c3ccccc3)c2Cl)cc(OC)c1OC	-17	46*	8	-4	nt	-5
COc1cc(NC(=O)COC(=O)[C@@H]2CCCN2S(=O)(=O)c2ccc(Cl)cc2)cc(OC)c1OC	-4	8	1	6	nt	6
C[C@]12CCC(O)CC1CCC1C2CC[C@]2(C)C(C3=CC(=O)OC3)CC[C@]12O (stereo partly drawn)	nt	nt	nt	nt	3	nt
SMILES	PrP 5UTR inh	GDH-TPI inh	Y pestis TopoI	FBA Mtb inh	Mtb hypoxia inh	PrPC surface inh
CCC(=NNC(=O)C(N)=O)c1ccccc1O	nt	nt	nt	nt	3	nt
COc1ccc(C(=O)NC(=S)Nc2ccc(CN3CCOCC3)cc2)cc1	-2	5	11	3	17	13
CCON=CC(=O)Nc1ccc(F)cc1F	nt	nt	nt	nt	8	nt
Cc1cc(C)n2cc(CSCC(=O)O)nc2n1	-19	12	-2	123*	2	5
Cc1ccc2nc(-c3ccco3)c(Nc3ccccc3)n2c1	-8	9	-2	192*	3	10
O=C(Nc1ccc(Cl)c(C(F)(F)F)c1)c1ccncc1	-5	8	-10	-3	20	15
CCc1cc2c(=O)c(-c3nc4ccccc4n3C)c(C)oc2c(CN2CCN(C)CC2)c1O	nt	nt	nt	nt	6	nt
CCOC(=O)c1ccc(-c2c(-c3ccccc3OC)oc3ccccc23)cc1F	7	15	19	28*	10	3
Oc1ccc(/C=N\Nc2cc(N3CCOCC3)nc(N3CCOCC3)n2)c(O)c1	-7	65*	-10	0	nt	0
COc1ccc(C(=O)NN=C2CCc3ccccc32)cc1OC	nt	nt	nt	nt	2	nt
COc1ccc2cc(C(=O)N3CCN(Cc4ccc5c(c4)OCO5)CC3)[nH]c2c1	-7	-5	24	2	-5	-3
c1ccc2c(N3CCOCC3)nc(-c3ccncc3)nc2c1	-3	33*	-5	-1	nt	-9
CCn1c2ccccc2c2cc(C#N)c(N)nc21	nt	18	2	106*	6	-8
CON=C(C(=O)O)c1csc(NN=C(C)C)n1	nt	nt	nt	nt	3	nt
COc1ccc(C#Cc2c(-c3ccccc3OC)oc3ccccc23)cc1	nt	nt	nt	nt	nt	0
Cc1ccc(C2=N/C(=C\N(C)C)C(=O)O2)cc1	nt	45*	6	0	15	-3
CC(=O)Oc1ccc(C=NNC(=S)Nc2ccccc2)cc1	nt	nt	nt	nt	8	nt
O=C(Nc1ccc(O)cc1)/C(=C/c1ccco1)NC(=O)c1ccccc1	-36	40*	-3	-4	2	-13
C=C1CC(OC2OC(CO)C(O)C(O)C2O)C2C(C)C(=O)OC2C2C1CC(O)C2C (stereo not drawn)	nt	nt	nt	nt	0	nt
O=c1[nH]cccc1-c1nc2ccccc2n1Cc1cccc(F)c1	-8	8	0	162*	8	2
CCc1cc2c(-c3ccccc3)cc(=O)oc2cc1OC(C)C(=O)NCC1CCC(C(=O)O)CC1 (stereo not drawn)	-35	15	11	2	nt	5
Cc1cccc(NC(=S)NN=Cc2cccn2Cc2ccc(F)cc2)c1	nt	nt	nt	nt	5	nt
CSCCC(NC(=O)c1ccccc1Br)C(=O)NNC(=O)c1ccncc1 (stereo not drawn)	-35	5	2	-1	27*	-2
O=C(c1nc2nc(-c3cccs3)cc(C(F)(F)F)n2n1)N1CCN(Cc2ccccc2)CC1	2	22	26	145*	-1	-27
Cc1ccn2c(NC3CCCC3)c(-c3ccncc3)nc2c1	-15	22	16	1	3	-3
CCCCn1nc2cc(C(=O)NCc3ccccc3OC)ccc2c1OCC	-21	-8	11	19	8	2
CCCOc1ccc(C(=O)N/N=C/c2ccc(-c3ccc(S(=O)(=O)Nc4ncccn4)cc3)o2)cc1	-13	33*	3	25	nt	1
CCc1ccc(Nc2nc(N)nc(CSc3nnnn3-c3ccccc3)n2)cc1	-14	0	53*	1	nt	-7
O=C(Nc1cccc(O)c1)c1cc(-c2cccs2)on1	-23	-6	2	165*	-2	0

Screening results deposited in PubChem BioAssay by several laboratories.
